Source: PubChem BioAssay
Most compounds without a hit are left out; they make up all but 1.8% or so of the library.
Tb PFK block: blocks T. brucei phosphofructokinase. O15648. T. brucei PFK, ADP-Glo luminescence. Potency, µM (doses to about 57.5 µM), inactives show top-dose activity, negative = inhibition, usual class: inhibitors. 330,000 tested, 0.17% active;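 note: 0% = uninhibited 1x PFK enzyme wells and -100% = no-enzyme wells; nearly all actives have a fitted effect of over 60% in size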
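Compounds were pin-transferred as a titration series up to 57 uM into substrate buffer (0.5 mM F6P, 0.1 mM ATP, pH 8.0), then 1.25 nM PFK was added and reactions ran 45 min before ADP-Glo detection.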
Pin1 inh: inhibitors of human Pin1; 390,000 tested, 0.009% active; Q13526; Potency, µM (highest dose often 115 µM), inactives show top-dose activity, negative = inhibition, usual class: inhibitors; Pin1 FP peptide displacement, HiFluor488, 10 min; active = well fitted inhibition curve with a large enough effect in the polarisation, with a control signal flat, not every such curve was filed as active; inconclusive = small, poorly fitted or top-dose-only effect, or effect the other way, or a change in a side signal; inactive = no such curve, though single readings can be large or run the other way; the % refers to the polarisation; note: % is set by controls: 0 for no effect and ±100 for the full control effect
Target sequence (Q13526 whole entry, looked up): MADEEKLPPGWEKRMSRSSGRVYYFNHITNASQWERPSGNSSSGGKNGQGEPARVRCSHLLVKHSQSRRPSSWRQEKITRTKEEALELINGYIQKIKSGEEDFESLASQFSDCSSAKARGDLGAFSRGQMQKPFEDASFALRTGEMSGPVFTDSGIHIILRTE
Tb PGK inh: T. brucei PGK inhibition; P07378; 380,000 tested, 0.043% active; PGK/GAPDH coupled, Kinase-Glo luminescence, 60 min; Potency, µM (titrated, usually from 57.5 µM), inactives show at the top dose activity change, negative = inhibition, actives largely listed as inhibitors; AID 602233; note: % is set by controls: 0 for no effect and ±100 for the full control effect; nearly all actives have a fitted effect of over 60% in size
Target sequence (P07378 whole entry, looked up): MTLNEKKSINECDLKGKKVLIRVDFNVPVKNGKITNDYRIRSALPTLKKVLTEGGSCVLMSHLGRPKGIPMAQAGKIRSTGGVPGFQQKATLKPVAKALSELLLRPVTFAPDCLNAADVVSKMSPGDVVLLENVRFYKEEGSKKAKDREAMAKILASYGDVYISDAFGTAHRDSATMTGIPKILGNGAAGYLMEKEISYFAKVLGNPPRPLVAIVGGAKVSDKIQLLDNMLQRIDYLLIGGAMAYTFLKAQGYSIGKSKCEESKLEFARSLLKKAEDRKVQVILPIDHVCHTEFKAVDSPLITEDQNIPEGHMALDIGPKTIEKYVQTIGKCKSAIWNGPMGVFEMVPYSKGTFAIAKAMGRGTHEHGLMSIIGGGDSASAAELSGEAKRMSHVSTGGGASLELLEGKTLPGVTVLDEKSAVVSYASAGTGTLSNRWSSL
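Recombinant glycosomal PGK reaction used 1,3-bisphosphoglycerate generated in-well by GAPDH (100nM final) in 100mM TEA pH 7.6, 5mM MgCl2, 0.01% Tween-20. After 60 minutes at room temperature, ATP was read by Kinase-Glo Plus luminescence end-point.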
GLP1R inv ag: acts as inverse agonist at human GLP-1 receptor. AID 624417. Potency, µM (top dose mostly 38.3 µM), inactives show at the top dose activity change, negative = inhibition, hits mostly inhibitors. P43220. 410,000 tested, 1.6% active. HEK293 GLP-1R CRE-luciferase, luminescence, 24 h; GLP-1R form is constitutively active; note: % is set by controls: 0 for no effect and ±100 for the full control effect; nearly all actives have a fitted effect of over 55% in size
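Using stably transfected HEK293 (constitutively active GLP-1R, cAMP-luciferase reporter), compounds were incubated 24 hr and luciferase measured by luminescence.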
GLP-1R agonist: activates the human GLP-1 receptor | HEK293 GLP-1R CRE-luciferase, luminescence, 4-6 h; cells express a hypersensitive GLP-1R form | Potency, µM (highest dose often 45.6 µM), for inactives: at the highest dose activation, usual class: activators | 380,000 tested, 0.007% active; note: % of control where 0% means no effect
HEK293 tox: cytotoxicity counter-screen for GLP-1 receptor inverse agonists; HEK293 cAMP-luciferase reporter cells, luminescence, 24 h; Potency, µM (series often up to 38.3 µM), for the others: top-dose activity change, negative = inhibition, actives largely listed as inhibitors; 410,000 tested, 0.13% active; AID 624418;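 note: loss of luciferase light is scored as toxicity; % is set by controls: 0 for no effect and ±100 for the full control effect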
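Compound-treated cells are incubated 24 hr at 37 deg C under 5% CO2 after a 12 hour attachment period, then luciferase detection reagent is added and luminescence is measured following 12 min at room temperature; lowered signal indicates toxicity.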
* hit, by the source's call. Unless noted, calls come from the whole dose curve; as a rule, active = well fitted curve in the direction sought with a large enough effect; inconclusive = small, poorly fitted or top-dose-only effect, or another doubt; inactive = no such curve, though single readings can be large; an effect the other way counts as inactive or inconclusive. Potency is the fitted concentration of half-maximal effect.

Results for CC(C)(C)OC(=O)N1CCC(c2c(C(=O)N3CCN(c4ccccn4)CC3)cnn2-c2cccc(F)c2)CC1 ?
Pin1 inh: -6%; Tb PGK inh: -5%; GLP1R inv ag: 3%; HEK293 tox: 5%

How did CCOc1ccc(NC(=O)CN(C)S(=O)(=O)c2ccc3[nH]c4c(c3c2)CCCC4)cc1 do in these assays?
Pin1 inh: 12%; Tb PGK inh: inactive; GLP1R inv ag: 11µM*; HEK293 tox: -1%

Results for C[C@@H]1CC=C[C@H]2[C@H]1C(=O)N(Cc1ccccc1)[C@H]2c1cccc([N+](=O)[O-])c1 ?
Tb PFK block: 1%; Pin1 inh: -1%; Tb PGK inh: -3%; GLP1R inv ag: 7.1µM*; GLP-1R agonist: 1%; HEK293 tox: 2%

What do the screens show for `Cc1ccccc1-c1ocnc1C(=O)Nc1ccccc1NC(=O)c1ccccn1`?
Tb PFK block: -7%; Pin1 inh: -1%; Tb PGK inh: 5%; GLP1R inv ag: 4µM*; GLP-1R agonist: 13%; HEK293 tox: inconclusive

How did Cc1ccc(NC(=O)c2cc(S(=O)(=O)N3CCCc4ccccc43)ccc2F)cc1F do in these assays?
Pin1 inh: -2%; Tb PGK inh: -5%; GLP1R inv ag: 13µM*; HEK293 tox: 9%

What do the screens show for `Cc1ccc(S(=O)(=O)NC2c3cccc4cccc(c34)C2Sc2nc(C)cc(C)n2)cc1` (stereo not given)?
Tb PFK block: 0%; Pin1 inh: -2%; Tb PGK inh: 0%; GLP1R inv ag: 7.1µM*; GLP-1R agonist: 2%; HEK293 tox: 16%

Results for CCC(C)Sc1ccc(-c2nc3ccc(C)cn3c2NCc2ccccc2)cc1OC (stereo not given) ?
Tb PFK block: 0%; Pin1 inh: 0%; Tb PGK inh: 1%; GLP1R inv ag: 2.8µM*; GLP-1R agonist: -4%; HEK293 tox: -25%

How did O=C(O)c1ccc(S(=O)(=O)/N=C2\C=C(Nc3ccccc3F)C(=O)c3ccccc32)cc1 do in these assays?
Tb PFK block: 4%; Pin1 inh: inconclusive; Tb PGK inh: inconclusive; GLP1R inv ag: inconclusive; GLP-1R agonist: -9%; HEK293 tox: inconclusive

How did O=C(CN1C(=O)/C(=C/c2ccc(C(F)(F)F)cc2)Sc2ccccc21)NCCCN1CCOCC1 do in these assays?
Tb PFK block: 1%; Pin1 inh: -7%; Tb PGK inh: -3%; GLP1R inv ag: inconclusive; GLP-1R agonist: 17%; HEK293 tox: -25%

What do the screens show for `CN1CCN(c2ccc3sc(-n4ccc5ccccc54)nc3c2)CC1`?
Tb PGK inh: inactive; GLP1R inv ag: 6.3µM*; GLP-1R agonist: 11%; HEK293 tox: 3%

How did COc1ccc(OCC(O)CNC(C)c2ccccc2)cc1 (stereo not given) do in these assays?
Tb PFK block: 0%; Pin1 inh: -8%; Tb PGK inh: 2%; GLP1R inv ag: -24%; GLP-1R agonist: 3%; HEK293 tox: 4%

What do the screens show for `COc1ccc(N2CCN(C(=O)c3ccc(CS(=O)c4cccc(Cl)c4)o3)CC2)cc1` (stereo not given)?
Tb PGK inh: 7%; GLP1R inv ag: inconclusive; GLP-1R agonist: -1%; HEK293 tox: -12%

Results for CCOC(=O)c1nn(-c2ccc(F)cc2)cc1O ?
Tb PFK block: 2%; Pin1 inh: 4%; Tb PGK inh: 0%; GLP1R inv ag: 39%; GLP-1R agonist: 9%; HEK293 tox: -3%

What do the screens show for `Cc1cc(Nc2ccccc2C(=O)O)n(-c2cccc(Cl)c2)n1`?
Tb PFK block: -2%; Pin1 inh: 1%; Tb PGK inh: -2%; GLP1R inv ag: -35%; GLP-1R agonist: -8%; HEK293 tox: 2%

How did C/C(=N\NC(=O)C(C)n1nc(C)c([N+](=O)[O-])c1C)c1ccccc1O (stereo not given) do in these assays?
Tb PFK block: 0%; Pin1 inh: 2%; Tb PGK inh: inactive; GLP1R inv ag: inconclusive; GLP-1R agonist: 1%; HEK293 tox: 3.2µM*

Results for CCn1nc(NS(=O)(=O)c2ccccc2)c2cc3cccc(C)c3nc21 ?
Tb PFK block: 20%; Pin1 inh: 0%; Tb PGK inh: -5%; GLP1R inv ag: 0%; GLP-1R agonist: 3%; HEK293 tox: -4%

What do the screens show for `COc1cccc(-c2ncc3ccccc3c2COC(=O)c2ccc(C(C)(C)C)cc2)c1`?
Tb PFK block: -7%; Pin1 inh: 13%; Tb PGK inh: 1%; GLP1R inv ag: inconclusive; GLP-1R agonist: 18%; HEK293 tox: 14%

What do the screens show for `Cc1c(C(=O)N(Cc2ccco2)Cc2ccccc2Cl)oc2ccc(F)cc12`?
Pin1 inh: 14%; Tb PGK inh: -2%; GLP1R inv ag: inconclusive; HEK293 tox: 3%

How did COc1cccc(NC(=S)N2CCN(C(c3ccccc3)c3ccccc3)CC2)c1 do in these assays?
Tb PFK block: 1%; Pin1 inh: 4%; Tb PGK inh: -1%; GLP1R inv ag: 10µM*; GLP-1R agonist: -21%; HEK293 tox: 2%

What do the screens show for `CCCN(CCC)CCNC(=O)CN1C(=O)COc2ccc(S(=O)(=O)N3CCC(C)CC3)cc21`?
Pin1 inh: 1%; Tb PGK inh: 12%; GLP1R inv ag: 8%; GLP-1R agonist: 7%; HEK293 tox: -4%

Results for CCCCN1CC(COCc2ccccc2)Oc2cccc(Oc3ccc(OC)cc3)c2S1(=O)=O (stereo not given) ?
Pin1 inh: 4%; Tb PGK inh: 6%; GLP1R inv ag: inconclusive; GLP-1R agonist: -1%; HEK293 tox: 13%

What do the screens show for `CCc1ccc(N2C(=O)C(Cl)=C(N3CCOCC3)C2=O)cc1`?
Tb PFK block: 0%; Pin1 inh: inconclusive; Tb PGK inh: 2%; GLP1R inv ag: 31%; GLP-1R agonist: 0%; HEK293 tox: -2%

How did COc1ccc(N(CC(O)Cn2c3ccccc3c3ccccc32)S(=O)(=O)c2ccccc2)cc1 (stereo not given) do in these assays?
Tb PFK block: 0%; Pin1 inh: inconclusive; Tb PGK inh: -4%; GLP1R inv ag: 11µM*; GLP-1R agonist: -9%; HEK293 tox: 10%

What do the screens show for `N#Cc1nc(-c2ccco2)oc1N1CCN(C(c2ccccc2)c2ccccc2)CC1`?
Tb PFK block: 3%; Pin1 inh: 41%; Tb PGK inh: -5%; GLP1R inv ag: 10µM*; GLP-1R agonist: 3%; HEK293 tox: -5%

What do the screens show for `CCOc1ccc(-c2onc(C(F)(F)F)c2-c2cscn2)c(O)c1`?
Tb PFK block: -3%; Pin1 inh: -3%; Tb PGK inh: -6%; GLP1R inv ag: -10%; GLP-1R agonist: -8%; HEK293 tox: -20%

Results for COc1ccc(-c2cc(N)n(S(=O)(=O)c3ccc(C)cc3)n2)c(OC)c1 ?
Tb PFK block: 2%; Pin1 inh: 31%; Tb PGK inh: -4%; GLP1R inv ag: 6%; GLP-1R agonist: 18%; HEK293 tox: -7%
